Results filed as inconclusive are left out. Activity calls are given as the source filed them. How the source made its calls: active means hit-call score of the fitted dose curve at least 0.9, where 1 is the maximum; inconclusive means response in the unintended direction; inactive means score below 0.9.
The compounds below were run against Oxysterols receptor LXR-alpha (Homo sapiens) (UniProt Q13133) (assay: ATG_LXRa_TRANS: Attagene TRANS-FACTORIAL HepG2 Assay for human Liver X Receptor alpha (LXRa) (AID 2282980)). Details: HepG2 Attagene TRANS reporter, LXRa transactivation.
Protocol: ATG_TRANS is a cell-based, multiplexed-readout assay that uses HepG2, a human liver cell line, with measurements taken at 24 hours after chemical dosing in a 24-well plate.ATG_LXRa_TRANS is one of 30 assay component(s) measured or calculated from the ATG_TRANS assay. It is designed to make measurements of mRNA induction, a form of inducible reporter, as detected with fluorescence intensity signals by Reverse transcription polymerase chain reaction (RT-PCR) and Capillary electrophoresis technology.Data from the assay component ATG_LXRa_TRANS was analyzed into 1 assay endpoint. This assay endpoint, ATG_LXRa_TRANS, was analyzed in the positive analysis fitting direction relative to DMSO as the negative control and baseline of activity. Using a type of inducible reporter, measures of mRNA for gain-of-signal activity can be used to understand the reporter gene at the transcription factor-level as they relate to the gene NR1H3. Furthermore, this assay endpoint can be referred to as a primary readout, because this assay has produced multiple assay endpoints where this one serves a reporter gene function. To generalize the intended target to other relatable targets, this assay endpoint is annotated to the nuclear receptor intended target family, where the subfamily is non-steroidal.
Human liver HepG2 cells are transiently transfected with multiple reporter transcription units (MRTUs) in 6-well plates using FuGene 6 reagent (Roche; 3 ml FuGene/1 mg DNA). The MRTU constructs are regulated by a cis-regulating element (promoter). […] A major difference between the CIS and TRANS system is that in CIS activities of endogenous TFs are measured, whereas the TRANS assay evaluates changes in activities of exogenous, chimeric NR-Gal4 proteins. […] At the end of 24 hour incubation, total RNA was isolated using TriZol reagent (Invitrogen). The isolated RNA is then reverse-transcribed using oligo(dT) primer and Mo-MLV reverse transcriptase (Invitrogen) with DNAse I (Ambion) treatment for 30 min. The one-tenth of the produced cDNA was amplified by PCR using Taq DNA polymerase (Invitrogen) and two reporter sequence-specific primers. The PCR products were fluorescently labeled by primer extension with 6-arboxyfluorescein (6-FAM) 5'-labeled reporter sequence-specific primer (2 min at 95 C, 20 s at 68 C and 10 min at 72 C) and these products were digested with 5U of HpaI (New England Biolabs) for 2h at 37 C. The fragments were purified using Qiaquick PCR columns (Qiagen), analyzed on an ABI 3130xL genetic analyzer (Applied Biosystems) with peak positions identified by using a set of X-rhodamine (ROX)-labeled MapMarker1000 molecular weight standards (BioVentures). The raw capillary electrophoresis data was processed using Attagraph software (Attagene).

Chain of Oxysterols receptor LXR-alpha (Homo sapiens) (Q13133 whole entry, looked up): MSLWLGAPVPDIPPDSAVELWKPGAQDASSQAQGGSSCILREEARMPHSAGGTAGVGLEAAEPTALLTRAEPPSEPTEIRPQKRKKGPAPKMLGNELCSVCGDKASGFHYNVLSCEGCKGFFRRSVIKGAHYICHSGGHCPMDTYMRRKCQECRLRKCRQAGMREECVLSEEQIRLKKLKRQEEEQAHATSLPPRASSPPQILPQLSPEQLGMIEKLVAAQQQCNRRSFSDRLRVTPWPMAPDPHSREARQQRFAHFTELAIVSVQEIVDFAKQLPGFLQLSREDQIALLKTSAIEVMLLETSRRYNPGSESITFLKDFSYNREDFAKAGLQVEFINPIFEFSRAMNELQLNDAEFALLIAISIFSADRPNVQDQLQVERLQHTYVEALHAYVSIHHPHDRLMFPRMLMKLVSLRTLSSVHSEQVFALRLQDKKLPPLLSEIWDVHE

Compound	outcome	AC50
Cc1occc1C(=O)Nc1ccc(C(=O)N2CCC(F)(F)/C(=C\C(=O)N3CCC(N4CCCCC4)CC3)c3ccccc32)cc1	inactive	
Cc1oc2c(NC(=O)c3c(Cl)cccc3Cl)cccc2c1C(C)(C)O	inactive	
COc1ccc2cc(S(=O)(=O)N[C@H](CC(=O)N[C@H](Cc3ccc(CN4[C@H](C)CCC[C@@H]4C)cc3)C(=O)N(C)C(C)C)c3ccc4c(c3)OCO4)ccc2c1	inactive	
O=c1c(-c2ccc(O)cc2)coc2cc(O)cc(O)c12	inactive	
OC12N=C(c3ccccc3)SC1Cc1cc(Cl)ccc12 (stereo not given)	inactive	
O=C(O)c1ccccc1-n1cc(C(=O)O)c(=O)c2cc(Nc3c(F)cc(F)cc3Cl)c(Cl)cc21	inactive	
CCN(CC)C(=O)c1cc(S(=O)(=O)Cc2ccccc2)c(N2CCC(c3ccccc3)CC2)cc1N(CC)CCN(C)C	inactive	
O=CCCCC=O	inactive	
CC1(C)NC(=O)N(c2ccc([N+](=O)[O-])c(C(F)(F)F)c2)C1=O	inactive	
O=C1CCC(C2CCCCC2)CC1	inactive	
CCCCCCCC[Si](OCC)(OCC)OCC	inactive	
CC(O)CC(C)(C)O (stereo not given)	inactive	
CCCCCCCCCCCCO	inactive	
c1ccc2n[nH]nc2c1	inactive	
CN(C)C(=O)C1(N2CCCCC2)CCN(CC[C@@]2(c3ccc(Cl)c(Cl)c3)CN(C(=O)c3ccccc3)CCO2)CC1	inactive	
COc1cc(C(=O)NC2CCN(C)CC2)ccc1Nc1ncc2c(n1)N(C1CCCC1)CC(F)(F)C(=O)N2C	inactive	
C[C@]12CC[C@@H]3c4ccc(O)cc4CC[C@H]3[C@@H]1CCC2=O	inactive	
O=C(O)Cc1cc(I)c(Oc2ccc(O)c(I)c2)c(I)c1	inactive	
CCCCCCCCOC(=O)c1cc(O)c(O)c(O)c1		52.2 µM (active)
CCCCCCCCCCCC[N+](C)(C)C	inactive	

Compound	outcome	AC50
Cc1c2ccccc2c(C)c2c1ccc1ccccc12	inactive	
Oc1ccccc1	inactive	
CCCCOC(=O)c1ccc(O)cc1	inactive	
O=C(Nc1ccc(Cl)cc1)Nc1ccc(Cl)c(Cl)c1	inactive	
CCCC(=O)OCCC(C)C	inactive	
C[C@]12CC[C@@H]3c4ccc(O)cc4CC[C@H]3[C@@H]1CC[C@H]2O	inactive	
O=C=NCCCCCCN=C=O	inactive	
CCCCCc1ccc(N)cc1	inactive	
CC/C(=C(/CC)c1ccc(O)cc1)c1ccc(O)cc1	inactive	
Cc1ccc(C(C)C)cc1	inactive	
Cc1ncc(CO)c(CO)c1O	inactive	
CN1C(=O)CC[C@H]1c1cccnc1	inactive	
CO[C@H]1/C=C/O[C@@]2(C)Oc3c(C)c(O)c4c(O)c(c(/C=N/N5CCN(C)CC5)c(O)c4c3C2=O)NC(=O)/C(C)=C\C=C\[C@H](C)[C@H](O)[C@@H](C)[C@@H](O)[C@@H](C)[C@H](OC(C)=O)[C@@H]1C	inactive	
c1ccc(C[n+]2cccc3ccccc32)cc1	inactive	
Cc1ccc2oc(CN(Cc3ccccc3)C(=O)Nc3c(F)cc(F)cc3F)c(-c3ccc(Cl)cc3)c2c1	inactive	
CC1=CC(=O)/C(=C(/C)O)C(=O)O1	inactive	
CC[C@@H]1C[C@H](N(Cc2cc(C(F)(F)F)cc(C(F)(F)F)c2)C(C)=O)c2cc(C(F)(F)F)ccc2N1C(=O)OC(C)C	inactive	
O=C1O[C@H]([C@@H](O)CO)C(O)=C1O	inactive	
NCc1cccc(C2CCN(C(=O)c3ccc(C#Cc4ccccc4F)o3)CC2)c1		8.2 µM (active)
O=C(OCCCCCCOC(=O)c1ccccc1)c1ccccc1	inactive	
